Measurements published in PubChem BioAssay AID1259415 (National Center for Advancing Translational Sciences (NCATS), 2018).
Screen size: about 410,000 compounds; about 18,000 (4.4%) were called active. About 7% were inconclusive and are not listed. No stated cut-off is given here; in the data, active means activity change below about -60%; inconclusive means no clear call, values can overlap the other calls; inactive means above about -39%. What follows is part of a selection rich in actives, with near analogues and random picks from the rest.

experiment: qHTS Assay for inhibitors of the human cytomegalovirus (HCMV); conditions: HFF cells, HCMV-luciferase reporter, 72 h; at 57.5 µM; stronger effect = lower value
Source text: NCGC Assay Overview: Infection with human cytomegalovirus (HCMV) continues to pose significant threats for pregnant women and immunocompromised hosts. HCMV causes serious morbidity and mortality in transplant recipients, and congenital HCMV is the leading infectious cause of mental retardation and deafness in children. In the 1990s, the annual costs associated with the disease burden of congenital CMV were estimated at around $2 billion. A HCMV vaccine is not available yet and HCMV therapies result in intolerable side effects and emergence of drug resistant viruses. […] Towards this goal we have developed and characterized a luciferase HCMV reporter that was initially used in 96 well plates and then optimized to 1536-well plates for utilization in screening of the MLSMR collection, the NGCG diversity collection and the NCGC Pharmaceutical Collection of approved and investigational drugs.
NCGC Assay Protocol Summary:
This is a cell-based assay for HCMV inhibition in HFFs cells. The screening used 2 compound doses and the HCMV-luciferase at MOI of 1 PFU/cell. Cells were treated and infected with HCMV. At 72 h post infection cell lysates were collected and luciferase activity was determined using the Glomax-Multi + Detection System (Promega, Madison, WI). Data were normalized to the controls for basal activity (buffer only) and known HCMV inhibitors Salinmoycin.
1536-well assay protocol for the assay:
(1) Add 3 ul CMV/HFF cell culture. 1000 cells/well in DMEM nirmal media.
(2) Incubate 16 hr at 37C.
(3) Add 23 nl control compound, 10uM of Salinomycin.
(4) Add 23 nl compounds in DMSO solution.
(5) Add 3 ul CMV suspension. Final 1 puf/ul, Virus stock 2000pfu/ul
(6) Incubate 72 hrs at 37C.
(7) Add 4 ul OneGlo Luc Reagent.
(8) Incubate 5 min at room temperature.
On the % scale 0 is the no-effect control and ±100 the full control effect.

Row | Structure (SMILES) | activity change, negative = inhibition
1 | CCCCCOc1ccc(CSC2=NCCN2)cc1[N+](=O)[O-] | 9.19% (inactive)
2 | CCOC(=O)c1c(C2CC2)csc1NC(=O)CSCc1c(C)noc1C | 42.9% (inactive)
3 | COc1ccc(-c2noc(CSc3nnc(-c4ccccc4)n3-c3ccc(F)cc3)n2)c(OC)c1 | -21.4% (inactive)
4 | O=C(NN=Cc1ccccc1O)NN=Cc1ccccc1O | -96.4% (active)
5 | C=CCn1c(SCC(N)=O)nnc1-c1cc2c(s1)CCC(CC)C2 (stereo unspecified) | -11.3% (inactive)
6 | CCOC(=O)c1cccc(NC(=O)c2cc(CN3CCCC3)on2)c1 | 88.3% (inactive)
7 | C/C(=N/NC(=O)c1ccc(Br)o1)c1ccc(C)o1 | 80.2% (inactive)
8 | CCC(Sc1nnc(-c2ccc(OC)cc2)c(-c2ccc(OC)cc2)n1)C(=O)NC1CCCCC1 (stereo unspecified) | 5.23% (inactive)
9 | CCOc1ccc(-n2c(SCC(=O)NCc3ccccc3)nc3n[nH]c(C)c3c2=N)cc1 | 35.6% (inactive)
10 | CCn1c(NC(=O)c2ccccc2)c(-c2cccs2)c(=O)c2ccccc21 | 25.8% (inactive)
11 | CCOC(=O)c1cc2c(=O)n3ccccc3nc2n(CC2CCCO2)c1=NC(=O)c1ccc(C(C)(C)C)cc1 (stereo unspecified) | 23.6% (inactive)
12 | COc1ccc(NC(=O)CCc2nnc3n(CC(C)C)c(=O)c4ccccc4n23)cc1OC | -15.8% (inactive)
13 | COc1ccc(-c2noc(CSc3nc(C)cc(=O)[nH]3)n2)cc1OC | 14.1% (inactive)
14 | CN1OC[C@@H]2CN(S(=O)(=O)c3cccc(C(F)(F)F)c3)[C@H](c3ccc(-c4cc5ccccc5o4)cc3)C[C@@H]21 | -67.9% (active)
15 | CSCCC(NC(=O)c1ccco1)C(=O)Nc1cc(C)ccn1 (stereo unspecified) | 47.1% (inactive)
16 | CN(C)S(=O)(=O)c1cc(C(=O)N2CCC(C(=O)O)(c3ccccc3)CC2)ccc1Cl | 14.8% (inactive)
17 | COc1ccc(F)c(-c2nc(CN3CCC(c4ccccc4)CC3)c(C)o2)c1 | -14% (inactive)
18 | Cc1ccc(NC2=NC(c3ccccc3)n3c(nc(C)cc3=O)N2)cc1 (stereo unspecified) | -12% (inactive)
19 | [O-][n+]1onc2c1CCc1[nH]c(-c3ccccc3)nc1-2 | -99.3% (active)
20 | CCCCN=C(N)/C(C(=O)OCC)=C(\O)c1ccc(OC)cc1 | -26.4% (inactive)
21 | Nc1cc(N2CCCCCC2)c2nonc2c1[N+](=O)[O-] | -24.1% (inactive)
22 | CN(C)c1cccc(C(=O)Nc2nc3ccc(S(=O)(=O)NC(C)(C)C)cc3s2)c1 | -29.3% (inactive)
23 | CCOc1ccc(CN2CCN(Cc3ccon3)CC2CCO)cc1 (stereo unspecified) | 3.47% (inactive)

Row | Structure (SMILES) | activity change, negative = inhibition
24 | COc1ccc(S(=O)(=O)N2C[C@H]3CON(C)[C@H]3C[C@H]2c2cccc(Br)c2)cc1 | -8.56% (inactive)
25 | Cc1ccc(N(CC(=O)NCC2CCCO2)C(=O)CNS(=O)(=O)c2ccc(Cl)cc2)cc1 (stereo unspecified) | 43.5% (inactive)
26 | COc1cccc(-n2ccn(CC(=O)NCc3ccc(C)cc3)c(=O)c2=O)c1 | -17.1% (inactive)
27 | COCc1c(C(=O)N/N=C/C2CC=CCC2)nnn1-c1nonc1N (stereo unspecified) | 65.4% (inactive)
28 | COC(=O)[C@@H]1CCCN1C(=O)c1cc(COc2cccc3cccnc23)on1 | -61.4% (active)
29 | CC(=O)N1c2ccc(S(=O)(=O)N3CCCC(C(=O)Nc4ccc(C)cc4C)C3)cc2CC1C (stereo unspecified) | 33.5% (inactive)
30 | CCCNC(=O)N1CCC2(CC1)CN(C(=O)CN1CCOCC1)[C@H](CO)c1[nH]c3cc(OC)ccc3c12 | 0.475% (inactive)
31 | Cc1ccc(OCCSc2nc(-c3cccs3)nc3cc(=O)[nH]n23)cc1Cl | 22.8% (inactive)
32 | CCOC(=O)C1CCN(c2ncnc3c2c(-c2ccccc2)cn3-c2ccc(C)cc2)CC1 | -37.8% (inactive)
33 | COc1ccc(CC(=O)Nc2ccc(-c3nc4ccccc4s3)c(C)c2)cc1 | 52.5% (inactive)
34 | c1ccc(-c2nc(NCc3ccco3)c3ccccc3n2)cc1 | -68% (active)
35 | O=c1c2ccccc2nc(/C=C/c2ccc(F)cc2)n1-c1ccccc1O | -99.8% (active)
36 | O=C(COc1ccc(Br)cc1)OCC(=O)c1ccc[nH]1 | 42.3% (inactive)
37 | Cc1ccccc1NC(=O)CN1C(=O)C(C)(C)c2ccccc21 | -4.1% (inactive)
38 | COc1ccc(CNC(=O)c2cc3c(s2)-c2ccccc2OC3)cc1 | -13.2% (inactive)
39 | N#CCc1ccc(NC(=O)c2ccccc2C(=O)Nc2ccc(CC#N)cc2)cc1 | -72.2% (active)
40 | CC(C)C(=O)Nc1nc2c(s1)CC(C(C)(C)C)CC2 (stereo unspecified) | 36.6% (inactive)
41 | Cc1cccc(N=Nc2c(O)[nH]c3ccc(F)cc23)c1 | 101% (inactive)
42 | CN(C(=O)CN1C(=O)S/C(=C\c2ccccc2F)C1=O)C1CCS(=O)(=O)C1 (stereo unspecified) | -18.9% (inactive)
43 | COc1ccccc1NC(=O)c1sc2nc(C)c(C(=O)Nc3ccc(Cl)cc3)c(-c3ccc(Br)cc3)c2c1N | -104% (active)
44 | CCN1CCN(CCCNC(=O)c2cnn(-c3ccc(C)cc3C)c2C2CCN(C(=O)OC(C)(C)C)CC2)CC1 | -13.5% (inactive)
45 | CC(=O)c1ccc(NS(=O)(=O)c2ccc(-c3cc(C)no3)s2)cc1 | 0% (inactive)
46 | CCCCCn1c(=O)[nH]c2cc(C(=O)Nc3ccc(F)cc3)ccc2c1=O | 3.61% (inactive)
